An excerpt weighted towards active compounds, which were near 19% of everything screened.
SW480 rereplic: A quantitative high throughput screen for small molecules that induce DNA re-replication in SW480 colon adenocarcinoma cells; SW480 DNA re-replication, Hoechst DNA content imaging, 48 h; Potency, µM (titrated, usually from 46.1 µM), without a hit: at the top dose re-replication activation, usual class: activators; 340,000 compounds, 1.8% hits; AID 624297, 2012; note: potency is the fitted concentration of half-maximal effect; % of control where 0% means no effect; nearly all actives have a fitted effect of over 55% in size
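Readout is total intensity of Hoechst-stained nuclei, excited at 405 nm and collected at 500-530 nm. Compound treatment lasted 48 hr at 37 C in 5% CO2 before staining.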
TDP1 cell noCPT: qHTS for Inhibitors of human tyrosyl-DNA phosphodiesterase 1 (TDP1): qHTS in cells in absence of CPT; Potency, µM (top dose mostly 46.2 µM), for the others: at the highest dose activity change, negative = growth inhibition, actives largely listed as inhibitors; DT40 Tdp1-/- hTDP1 cells, no CPT, ATP luminescence, 48 h; 420,000 compounds, 15% hits; note: potency is the fitted concentration of half-maximal effect; % is set by controls: 0 for no effect and ±100 for the full control effect; nearly all actives have a fitted effect of over 55% in size
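Growth of hTDP1-complemented DT40 Tdp1-knockout cells is measured by ATP luminescence after at least 48 hr compound exposure at 37 °C, with DMSO substituting for the 20 nM CPT used in the parallel screen.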
MCF10A rereplic: A quantitative high throughput screen for small molecules that induce DNA re-replication in MCF 10a normal breast cells; MCF 10A DNA re-replication, Hoechst nuclear intensity, 48 h; Potency, µM (doses to about 46.1 µM), for the others: at the top dose activity, positive = re-replication, usual class: activators; 350,000 compounds, 2.9% hits; AID 624296, 2012; note: potency is the fitted concentration of half-maximal effect; % of control where 0% means no effect; nearly all actives have a fitted effect of over 50% in size
TDP1 cell CPT: qHTS for Inhibitors of human tyrosyl-DNA phosphodiesterase 1 (TDP1): qHTS in cells in presence of CPT; chicken DT40 Tdp1-/-;hTDP1 cells + 20 nM CPT, ATP luminescence, 48 h; Potency, µM (series often up to 46.2 µM), without a hit: at the highest dose activity change, negative = growth inhibition, hits mostly inhibitors; 420,000 compounds, 12% hits; note: potency is the fitted concentration of half-maximal effect; % is set by controls: 0 for no effect and ±100 for the full control effect; nearly all actives have a fitted effect of over 55% in size
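Chicken DT40 Tdp1-/- cells complemented with human TDP1, 400 cells/well, exposed to compounds plus 20 nM camptothecin for at least 48 h at 37 C; viability read as ATP content by CellTiter-Glo luminescence.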
IL1B secr inh: qHTS for Inhibitors of Inflammasome Signaling: IL-1-beta AlphaLISA Primary Screen; activity change, % at 57.5 µM; 360,000 compounds, 4.7% hits; THP-1 LPS/ATP IL-1B secretion, AlphaLISA, 16 h; stronger effect = lower value; in the data active = activity change below about -50%; inconclusive = mostly about -30% to -49%; note: % is set by controls: 0 for no effect and ±100 for the full control effect
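THP-1 cells pretreated 1 hr with compounds (up to 57.5 uM final), then stimulated with LPS (250 ng/mL final) plus ATP (1.25 mM final); secreted IL-1B measured by AlphaLISA after 16 hr, decreased signal indicating inhibition.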
Chronic BCR inh: qHTS Assay to Find Inhibitors of Chronic Active B-Cell Receptor Signaling; ABC-DLBCL IkBa-CBG/CBR reporter, luminescence ratio, 4 h; Potency, µM (top dose mostly 46.1 µM), for the others: at the highest dose activity change, negative = inhibition, usual class: inhibitors; 340,000 compounds, 0.05% hits; AID 493014, 2011; active = well fitted inhibition curve with a large enough effect in the signal ratio, with a control signal flat, not every such curve was filed as active; inconclusive = small, poorly fitted or top-dose-only effect, or effect the other way, or a change in a side signal; the % refers to the signal ratio;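 note: potency is the fitted concentration of half-maximal effect; plate controls were basal doxycycline-induced cells for no effect and cells given 10 µM MG132 for full effect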
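Concentration-response series (up to 46 uM) were applied to TMD8 dual-reporter cells for 4 h at 37C with doxycycline. Green/red ratio, after filter-overlap correction, defined %Activity; red signal alone was normalised to basal cells and zero luminescence.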
An asterisk follows results filed as active; ? = inconclusive; . = no result given. Unless noted, calls come from the whole dose curve; as a rule, active = well fitted curve in the direction sought with a large enough effect; inconclusive = small, poorly fitted or top-dose-only effect, or another doubt; inactive = no such curve, though single readings can be large; an effect the other way counts as inactive or inconclusive.

SMILES	SW480 rereplic	TDP1 cell noCPT	MCF10A rereplic	TDP1 cell CPT	IL1B secr inh	Chronic BCR inh
Cc1ccc(Cc2nc3ccccc3[nH]2)cc1	-4.3%	?	-9.0%	5.7%	24.7	?
Cc1ccccc1NS(=O)(=O)c1ccc(C(=O)NCC(C)(C)N2CCOCC2)cc1	-5.1%	?	?	?	2.5	1.4%
CC(CC(=O)N(CCC1=CCCCC1)c1c(N)n(Cc2ccccc2)c(=O)[nH]c1=O)c1ccccc1 (configuration not stated)	?	16.4µM*	?	25.9µM*	13.5	-1.5%
CCOP(=O)(OCC)C(Nc1ccccc1)c1ccc2c(c1)OCO2 (configuration not stated)	-24.8%	?	-0.1%	13µM*	4.8	-1.1%
Cn1c(=O)c2c(-c3ccccc3Cl)n(Cc3ccc(Cl)cc3)cc2n(C)c1=O	.	6.51µM*	.	8.2µM*	.	.
O=C(COc1ccccc1F)Nc1nnc(SCc2cc(=O)n3ccccc3n2)s1	.	-2.5%	.	1.0%	.	.
COC(=O)c1ccc(CN2C(=O)c3ccccc3C2=O)cc1	-2.7%	0.4%	-4.5%	5.0%	3.3	1.4%
CCOC(=O)c1ccc2nc(NC(=O)c3ccco3)sc2c1	?	?	20.6µM*	?	-3.6	?
COc1cccc(CNC(=O)c2ccc3c(c2)nc2n3CCCCC2)c1OC	.	?	.	-7.8%	.	.
Cc1ccc(NC(=S)N(C)Cc2cn(C)c3ccccc23)cc1	-1.5%	?	?	16.4µM*	5.3	-0.7%
COc1cc2c(cc1NC(=O)CSc1nc3cc(Cl)ccc3s1)oc1ccccc12	-3.3%	11.6µM*	-0.9%	?	23.7	-0.8%
CC(=O)Nc1cccc(-c2cc(NC(C)=O)c3ncc(-c4cccc(C(C)=O)c4)n3c2)c1	.	10.3µM*	.	23.1µM*	22.0	.
O=C(Cc1ccccc1F)NNC(=O)c1ccncc1	-4.1%	17.8%	1.7%	5.3%	-11.0	0.6%
COc1ccc(Cl)cc1/C=N/NC(=O)c1c(-c2ccccc2)noc1C	2.3%	10.8%	7.0%	-5.6%	42.3	?
COc1ccc(-c2cn3cc(Br)cnc3n2)cc1	?	?	-2.3%	25.9µM*	-8.1	-7.6%
N/C(=N\OC(=O)COc1ccccc1)c1ccccn1	18.4µM*	3.2%	4.3%	2.0%	-7.9	?
COc1ccccc1NS(=O)(=O)c1cc(NC(=O)CNC(=O)c2ccc(C)s2)ccc1Cl	23.1%	-74.7%	20.6%	-76.4%	5.4	-7.0%
O=C1CCc2ccccc2O1	0.4%	-2.7%	0.4%	8.3%	-7.4	-0.4%
CNC(=O)CSCc1cnn(-c2ccccc2)c1-n1cccc1	-5.4%	-16.7%	2.7%	5.8%	-9.0	13.3%
Oc1c(Br)cc(Br)cc1/C=N/c1nc2c(s1)CCCC2	-25.4%	16.4µM*	?	?	28.0	.
CC1CCCN(c2sc(S(C)(=O)=O)nc2S(=O)(=O)c2ccc(Cl)cc2)C1 (configuration not stated)	24.9%	?	7.6%	?	-70.7*	?
COCCCNS(=O)(=O)c1ccc2[nH]c3c(c2c1)CCCCC3	-0.1%	?	18.1%	-49.7%	31.0	-5.7%
CN1c2ccccc2Oc2nnc(N3CCN(Cc4ccccc4)CC3)cc21	9.5%	?	?	?	-96.1*	14.1%
